In PubChem BioAssay (NCATS):
Records with an inconclusive call do not appear. Active and inactive are the calls of the source. Unless noted, calls follow the shape of the dose curve; as a rule, active = well fitted curve in the direction sought with a large enough effect; inconclusive = small, poorly fitted or top-dose-only effect, or another doubt; inactive = no such curve, though single readings can be large; an effect the other way counts as inactive or inconclusive.

Experiments:
[1] = qHTS for differential inhibitors of proliferation of Plasmodium falciparum line GB4 (AID 1816); settings: Potency: Plasmodium falciparum GB4 proliferation inhibition; series mostly up to 28.7 µM;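 also: parasite growth measured after 72 h incubation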; also: potency is read from the fitted curve at half-maximal effect
[2] = qHTS for differential inhibitors of proliferation of Plasmodium falciparum line 3D7 (AID 1876); also: potency is read from the fitted curve at half-maximal effect; settings: P. falciparum 3D7 proliferation inhibition; series mostly up to 28.7 µM
[3] = qHTS for differential inhibitors of proliferation of Plasmodium falciparum line Dd2 (AID 1882); settings: Potency: Plasmodium falciparum Dd2 proliferation inhibition; series mostly up to 28.7 µM; also: nearly all actives have a fitted effect of over 65% in size; also: potency is read from the fitted curve at half-maximal effect
In short: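 RBC culture, 0.3% parasitemia / 2.5% Hct final; cpd added by pin tool in DMSO; 72 h, 37 C, 5% CO2; lysis buffer + SYBR Green I, o/n RT dark; FI 485/535; norm. to artemisinin 0.29 uM and DMSO.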

[4] = qHTS for differential inhibitors of proliferation of Plasmodium falciparum line W2 (AID 1883); settings: Potency: Plasmodium falciparum W2 proliferation inhibition; series mostly up to 28.7 µM;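 also: parasites grown with compound for 72 h before lysis and staining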; also: potency is read from the fitted curve at half-maximal effect
[5] = qHTS for differential inhibitors of proliferation of Plasmodium falciparum line HB3 (AID 1886); settings: Potency: Plasmodium falciparum HB3 proliferation inhibition; series mostly up to 28.7 µM;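 also: parasites grown with compound for 72 h before SYBR Green readout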; also: potency is read from the fitted curve at half-maximal effect
[6] = target: ATP-dependent DNA helicase Q1 (Homo sapiens) (UniProt P46063); experiment: qHTS Validation Assay for Inhibitors of RecQ-Like Dna Helicase 1 (RECQ1) (AID 2353); settings: recombinant RECQ1 helicase DNA unwinding assay; series mostly up to 25.6 µM
In short: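 RECQ1T1 50 nM; forked duplex (20 bp + 30-nt ss tails) 200 nM, ATP 2 mM final; pH 8.0, 2 mM MgCl2, 2.5 ug/ml poly(dI-dC); 15 min compound preincubation; discontinuous kinetic read over 2 h at RT.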

[7] = target: RecQ-like DNA helicase BLM (Homo sapiens) (UniProt P54132); experiment: qHTS Validation Assay for Inhibitors of Bloom's syndrome helicase (BLM) (AID 2364); settings: BLM helicase DNA unwinding, fluorescence, in vitro; series mostly up to 57.1 µM
In short: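 Forked 20-bp duplex substrate (200 nM, TAMRA/BHQ-2) plus 2 mM ATP added after 15 min compound preincubation with 50 nM enzyme, pH 8.0, poly(dI-dC) 2.5 ug/ml. Strand separation followed by fluorescence (525/598 nm) over 2 h, normalized to enzyme-free and DMSO controls.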

[8] = Cytometric Cell-Based qHTS for Inhibitors of the mTORC1 Signaling Pathway in MEF (Tsc2-/-, p53-/-) Cells (AID 2660); settings: mTORC1 pathway cytometry; series mostly up to 38.3 µM;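 also: Tsc2 and p53 null MEFs carrying empty vector with compound for 24 h; percent of cells above a phospho-rpS6 to PI ratio cutoff in each well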
In short: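 Cells are plated, treated with compound for 24 hrs at 37 degree Celsius, then fixed, blocked and immunostained for phospho-rpS6 Ser235/236. Propidium iodide counterstain follows. Per-well % positive cells is derived from the PI-normalized phospho-S6 signal.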

[9] = High Content Imaging Cell-Based qHTS for Inhibitors of the mTORC1 Signaling Pathway in MEF (Tsc2-/-, p53-/-) Cells (AID 2666); settings: series mostly up to 38.3 µM;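 also: percent of cells scored positive for phospho-rpS6 Ser235/236 immunostaining by imaging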
In short: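 Tsc2-/-, p53-/- MEFs (empty-vector stable) grown in DMEM + 10% FBS were exposed to compounds for 24 hrs at 37 degree Celsius, fixed, and stained with Alexa-488 anti-phospho-rpS6 Ser235/236 plus Hoechst. Imaging gave the percentage of positive cells per well.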

[10] = Cytometry Cell-Based qHTS for Inhibitors of the mTORC1 Signaling Pathway in MEF cells (AID 2668); settings: mTORC1 pathway readout; series mostly up to 38.3 µM; also: potency is read from the fitted curve at half-maximal effect
In short: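 WT MEFs (Tsc2-/-, p53-/- stably re-expressing WT Tsc2) in DMEM + 10% FBS received compounds 24 hrs after plating, for 24 hrs at 37 degree Celsius. Fixed cells stained with Alexa-488 anti-phospho-rpS6 Ser235/236 and propidium iodide; laser-scanning cytometry read-out.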

[11] = target: Ubiquitin carboxyl-terminal hydrolase 2 (Homo sapiens) (UniProt O75604); experiment: qHTS Validation Assay for Inhibitors of Ubiquitin-specific Protease USP2a Using CHOP2 as the Reporter (AID 463106); settings: USP2a cleavage of CHOP2 reporter, enzymatic; series mostly up to 38.3 µM
In short: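 Readout was coupled fluorescence (Ex 485/Em 531 nm), read 60 min after adding 25 nM final Ub-CHOP2 and 25 nM reporter substrate. Beforehand, 10 nM final USP2 core had 30 min at RT with compound in pH 8.0 buffer. Curves were fitted after normalization to NEM and flagged for artifacts using time-zero reads.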

[12] = target: DNA polymerase III PolC-type (Bacillus subtilis (strain 168)) (UniProt P13267); experiment: qHTS Validation Assay for the Inhibitors of DNA Replication in Gram-Positive Bacteria (AID 485295); settings: Gram-positive bacterial DNA replication assay; series mostly up to 57.1 µM;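 also: PicoGreen fluorescence of double-stranded DNA made on primed circular M13 template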
In short: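 Reconstituted B. subtilis holoenzyme (Pol III, beta clamp, SSB, primase) was preincubated with compound at room temperature, then given single-stranded circular M13Gori plus dNTPs and NTPs. EDTA-containing PicoGreen stopped the reaction, and dsDNA product was read by fluorescence.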

[13] = target: Tumor susceptibility gene 101 protein (Homo sapiens) (UniProt Q99816); experiment: qHTS Validation Assay for Iinhibitors of HIV-1 Budding by Blocking the Interaction of PTAP/TSG101 (AID 485342; calls by dose curve); settings: TSG101-PTAP binding, fluorescence polarization, 4-point titration; series mostly up to 115 µM
In short: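 Tsg101 binding domain (10 uM final) in pH 7.5 HEPES/NaCl/Tween 20/EDTA/TCEP buffer was mixed with pin-transferred compounds, then FITC-labeled PTAP peptide (50 nM final) was added; after 20 min at r.t., fluorescence polarization was read.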

[14] = target: Beta-2 adrenergic receptor (Homo sapiens) (UniProt P07550); experiment: qHTS validation assay of beta-arrestin-biased ligands of beta2-adrenergic receptor (AID 485366); settings: cell-based beta-arrestin recruitment to ADRB2, qHTS; series mostly up to 46.1 µM
In short: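 Compound series up to 46 microM applied to beta2-AR/beta-arrestin Tango cells, 18 hr, 37 degrees C, 5% CO2. Read-out: tTA-driven luciferase luminescence, converted to %Activity; concentration-response curves assigned curve classes.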

[15] = qHTS for differential inhibitors of proliferation of Plasmodium falciparum line D10 (AID 1877); settings: series mostly up to 28.7 µM;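 also: parasites grown with compound for 72 h before DNA staining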; also: potency is read from the fitted curve at half-maximal effect
[16] = target: Ferritin light chain (Equus caballus) (UniProt P02791); experiment: qHTS Validation Assay for Identification of Novel General Anesthetics (AID 2323); settings: horse apoferritin, anesthetic-site fluorescent probe displacement; series mostly up to 76.9 µM
In short: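 Competitive displacement of profluorescent 1-aminoanthracene (1-AMA, 50% saturated solution in PBS) from 10 uM horse-spleen apoferritin. Compounds incubated 10 min at room temperature; fluorescence read at 380 nm excitation/535 nm emission, normalized to free 1-AMA and complex, fitted with four-parameter Hill equation.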

[17] = qHTS Validation Assay to Find Inhibitors of Chronic Active B-Cell Receptor Signaling (AID 485345; active = well fitted curve in the direction sought with a large enough effect in the main read-out, with a control signal flat, not every such curve was filed as active); settings: ABC-DLBCL cells, chronic BCR signaling reporter, CBG luciferase; series mostly up to 46.1 µM
In short: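 Read-out: ratio of filter-corrected green (IkappaBalpha fusion) to red (native) luciferase signal in doxycycline-induced TMD8 cells after 4 h at 37C. Titration spanned 46 uM–3 nM; Data were normalised to basal cells and 10 uM MG-132 wells.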

[18] = target: ATP-dependent 6-phosphofructokinase (Trypanosoma brucei brucei) (UniProt O15648); experiment: qHTS Validation Assay to Find Inhibitors of T. brucei phosphofructokinase (AID 485368); settings: T. brucei PFK enzyme assay, qHTS 7-point titration; series mostly up to 57.5 µM
In short: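 qHTS format, up to 57 uM. PFK 1.25 nM; F6P 0.5 mM; ATP 0.1 mM; 5 mM MgCl2, 0.01% Tween20, 0.1% BSA; 0.1 M TEA pH 8.0; 45 min RT; ADP-Glo readout; no-enzyme control = full inhibition.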

[19] = qHTS Assay for Identification of Small Molecule Inducers of Hypoxia Response (AID 2120; active = well fitted curve in the direction sought with a large enough effect in the signal ratio, with a control signal flat, not every such curve was filed as active; the % refers to the signal ratio); settings: hypoxia response reporter cells, beta-lactamase ratio readout; series mostly up to 104 µM
In short: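 Read-out: CCF4 FRET emission ratio 460nm/530nm (excitation 405nm), converted to %Activity, with AC50 fitted across a compound titration. ME-180 cells carried an HRE-driven beta-lactamase reporter; compound exposure 17 h, 37 degrees C.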

Measured: Potency

Chain of DNA polymerase III PolC-type (Bacillus subtilis (strain 168)) (P13267 whole entry, looked up): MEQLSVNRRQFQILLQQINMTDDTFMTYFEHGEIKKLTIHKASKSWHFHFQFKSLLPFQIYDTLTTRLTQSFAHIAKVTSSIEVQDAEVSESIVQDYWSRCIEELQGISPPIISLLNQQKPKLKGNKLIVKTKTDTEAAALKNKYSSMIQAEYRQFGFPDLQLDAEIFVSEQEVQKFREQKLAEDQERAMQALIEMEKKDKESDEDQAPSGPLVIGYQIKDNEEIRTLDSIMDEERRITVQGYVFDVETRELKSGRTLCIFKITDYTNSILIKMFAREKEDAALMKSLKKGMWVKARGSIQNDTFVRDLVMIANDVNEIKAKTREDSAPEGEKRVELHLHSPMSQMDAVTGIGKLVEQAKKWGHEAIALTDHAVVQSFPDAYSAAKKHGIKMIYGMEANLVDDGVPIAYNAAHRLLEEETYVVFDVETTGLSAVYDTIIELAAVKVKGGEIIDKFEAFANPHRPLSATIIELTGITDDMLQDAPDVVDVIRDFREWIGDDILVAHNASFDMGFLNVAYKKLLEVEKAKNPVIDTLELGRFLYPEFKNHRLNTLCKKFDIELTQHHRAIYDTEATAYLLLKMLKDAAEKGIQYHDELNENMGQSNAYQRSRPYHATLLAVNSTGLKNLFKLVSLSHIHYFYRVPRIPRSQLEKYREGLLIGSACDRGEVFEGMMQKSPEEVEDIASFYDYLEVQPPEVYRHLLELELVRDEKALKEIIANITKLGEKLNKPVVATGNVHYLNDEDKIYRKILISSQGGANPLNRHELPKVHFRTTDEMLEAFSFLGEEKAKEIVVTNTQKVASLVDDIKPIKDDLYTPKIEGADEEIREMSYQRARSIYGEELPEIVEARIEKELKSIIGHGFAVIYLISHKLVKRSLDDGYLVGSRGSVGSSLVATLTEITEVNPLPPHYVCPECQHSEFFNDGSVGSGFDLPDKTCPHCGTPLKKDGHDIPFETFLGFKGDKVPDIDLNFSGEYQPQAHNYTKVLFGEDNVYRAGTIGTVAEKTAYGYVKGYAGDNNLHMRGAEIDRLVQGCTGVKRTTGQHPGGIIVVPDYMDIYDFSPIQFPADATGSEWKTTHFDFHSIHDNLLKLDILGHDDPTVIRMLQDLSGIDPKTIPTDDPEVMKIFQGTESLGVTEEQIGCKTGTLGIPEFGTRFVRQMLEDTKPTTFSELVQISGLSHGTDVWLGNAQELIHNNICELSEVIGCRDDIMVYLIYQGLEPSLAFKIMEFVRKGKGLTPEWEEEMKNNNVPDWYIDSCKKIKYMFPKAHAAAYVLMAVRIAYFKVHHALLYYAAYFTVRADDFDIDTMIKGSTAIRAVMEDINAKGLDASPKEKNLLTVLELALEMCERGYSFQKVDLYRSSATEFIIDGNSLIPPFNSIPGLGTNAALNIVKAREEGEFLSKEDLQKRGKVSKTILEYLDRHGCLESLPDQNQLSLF
Chain of ATP-dependent DNA helicase Q1 (Homo sapiens) (P46063 whole entry, looked up): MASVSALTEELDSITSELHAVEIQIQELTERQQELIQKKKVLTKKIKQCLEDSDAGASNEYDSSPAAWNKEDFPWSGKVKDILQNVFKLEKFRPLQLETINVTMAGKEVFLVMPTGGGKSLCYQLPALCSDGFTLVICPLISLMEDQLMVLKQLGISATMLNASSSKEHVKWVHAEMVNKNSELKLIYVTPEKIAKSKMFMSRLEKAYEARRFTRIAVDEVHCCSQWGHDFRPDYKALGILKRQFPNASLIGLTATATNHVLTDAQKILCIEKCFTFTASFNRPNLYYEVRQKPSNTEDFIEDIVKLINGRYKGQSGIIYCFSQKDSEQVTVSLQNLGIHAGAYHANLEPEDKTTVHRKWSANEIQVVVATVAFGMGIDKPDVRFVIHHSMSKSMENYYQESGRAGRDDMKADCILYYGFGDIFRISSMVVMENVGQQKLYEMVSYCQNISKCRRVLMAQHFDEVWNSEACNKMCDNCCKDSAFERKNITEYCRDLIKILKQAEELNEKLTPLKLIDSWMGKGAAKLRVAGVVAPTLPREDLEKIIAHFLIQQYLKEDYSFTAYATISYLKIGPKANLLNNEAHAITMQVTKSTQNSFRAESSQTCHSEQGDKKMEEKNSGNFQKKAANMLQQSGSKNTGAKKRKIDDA
Chain of Beta-2 adrenergic receptor (Homo sapiens) (P07550 whole entry, looked up): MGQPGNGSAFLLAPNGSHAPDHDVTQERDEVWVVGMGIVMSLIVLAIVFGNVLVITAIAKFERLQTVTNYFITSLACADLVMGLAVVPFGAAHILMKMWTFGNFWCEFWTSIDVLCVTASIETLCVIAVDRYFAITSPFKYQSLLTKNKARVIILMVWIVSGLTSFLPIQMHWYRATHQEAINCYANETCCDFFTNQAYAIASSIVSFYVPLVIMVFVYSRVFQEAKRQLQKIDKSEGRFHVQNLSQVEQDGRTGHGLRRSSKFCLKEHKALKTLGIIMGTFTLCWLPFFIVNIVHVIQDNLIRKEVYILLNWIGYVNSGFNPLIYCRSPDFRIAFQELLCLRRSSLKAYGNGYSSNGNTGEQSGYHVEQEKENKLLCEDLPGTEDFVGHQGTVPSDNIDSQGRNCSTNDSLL
Chain of Ferritin light chain (Equus caballus) (P02791 2-175 limits assumed): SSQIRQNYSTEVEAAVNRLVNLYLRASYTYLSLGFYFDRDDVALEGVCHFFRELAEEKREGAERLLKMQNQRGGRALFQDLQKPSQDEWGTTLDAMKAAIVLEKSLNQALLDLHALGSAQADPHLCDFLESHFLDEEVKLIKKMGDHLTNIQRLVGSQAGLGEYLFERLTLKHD
Chain of Tumor susceptibility gene 101 protein (Homo sapiens) (Q99816 whole entry, looked up, the tested form may be a part): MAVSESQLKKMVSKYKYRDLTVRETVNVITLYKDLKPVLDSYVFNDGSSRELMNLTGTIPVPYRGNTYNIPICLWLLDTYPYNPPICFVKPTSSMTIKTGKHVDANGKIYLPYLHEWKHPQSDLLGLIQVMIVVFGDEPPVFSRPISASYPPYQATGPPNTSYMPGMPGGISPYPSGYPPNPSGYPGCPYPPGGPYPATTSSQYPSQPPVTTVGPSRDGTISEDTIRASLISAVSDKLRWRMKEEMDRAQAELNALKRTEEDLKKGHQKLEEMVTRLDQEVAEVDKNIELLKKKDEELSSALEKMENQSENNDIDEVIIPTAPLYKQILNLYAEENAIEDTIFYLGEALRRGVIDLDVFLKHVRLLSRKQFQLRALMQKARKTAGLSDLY
Chain of Ubiquitin carboxyl-terminal hydrolase 2 (Homo sapiens) (O75604 whole entry, looked up): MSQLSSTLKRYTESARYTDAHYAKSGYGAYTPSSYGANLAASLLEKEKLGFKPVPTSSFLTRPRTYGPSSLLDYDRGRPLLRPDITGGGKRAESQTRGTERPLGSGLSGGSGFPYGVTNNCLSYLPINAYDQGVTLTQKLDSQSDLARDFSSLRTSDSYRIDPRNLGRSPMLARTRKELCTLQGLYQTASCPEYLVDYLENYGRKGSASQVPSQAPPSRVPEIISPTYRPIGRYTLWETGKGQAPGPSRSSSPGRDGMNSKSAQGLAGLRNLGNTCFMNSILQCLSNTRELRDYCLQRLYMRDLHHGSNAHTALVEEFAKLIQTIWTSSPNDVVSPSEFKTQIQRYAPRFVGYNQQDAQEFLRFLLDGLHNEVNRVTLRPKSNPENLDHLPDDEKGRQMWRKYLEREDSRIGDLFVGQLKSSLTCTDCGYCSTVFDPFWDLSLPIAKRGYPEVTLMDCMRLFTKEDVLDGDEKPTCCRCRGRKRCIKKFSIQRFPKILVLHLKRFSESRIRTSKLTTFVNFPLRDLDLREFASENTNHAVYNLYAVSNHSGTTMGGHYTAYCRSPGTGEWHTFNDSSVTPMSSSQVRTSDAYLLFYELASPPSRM
Chain of ATP-dependent 6-phosphofructokinase (Trypanosoma brucei brucei) (O15648 whole entry, looked up): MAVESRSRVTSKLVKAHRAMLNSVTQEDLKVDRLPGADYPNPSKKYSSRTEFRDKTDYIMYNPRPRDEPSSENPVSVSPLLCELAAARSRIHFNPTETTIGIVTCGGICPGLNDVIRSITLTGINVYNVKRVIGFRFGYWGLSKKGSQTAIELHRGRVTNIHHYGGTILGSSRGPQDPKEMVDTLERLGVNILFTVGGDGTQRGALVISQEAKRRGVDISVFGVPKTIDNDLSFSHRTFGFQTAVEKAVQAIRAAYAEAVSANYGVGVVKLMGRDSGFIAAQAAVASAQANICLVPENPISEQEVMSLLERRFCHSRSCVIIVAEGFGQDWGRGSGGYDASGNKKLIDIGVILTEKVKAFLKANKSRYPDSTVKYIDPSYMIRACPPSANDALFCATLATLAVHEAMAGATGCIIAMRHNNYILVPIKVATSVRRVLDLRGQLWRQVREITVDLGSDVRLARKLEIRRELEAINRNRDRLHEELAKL

O=c1cc(-c2ccc(O)cc2)oc2cc(O)cc(O)c12
active: [1] 14.1 µM | [2] 12.6 µM | [4] 10 µM | [5] 11.2 µM
not listed: [15] | [16] | [17] | [18] | [19]
inactive: all other assays above

O=C1NC(=O)C(c2ccccc2)(c2ccccc2)N1
not listed: [7] | [19]
inactive: all other assays above

CC1=C(/C=C/C(C)=C/C=C/C(C)=C/C(=O)Nc2ccc(O)cc2)C(C)(C)CCC1
active: [1] 6.31 µM | [2] 11.2 µM | [15] 12.6 µM | [3] 11.2 µM | [4] 3.98 µM | [5] 12.6 µM | [10] 18.5 µM
inactive: [6] | [11] | [12] | [13] | [14] | [18]

CC(=O)N[C@@H](CS)C(=O)O
not listed: [6] | [7] | [19]
inactive: all other assays above

CC(=O)c1ccc(S(=O)(=O)NC(=O)NC2CCCCC2)cc1
not listed: [7] | [19]
inactive: all other assays above

CCN1CCC[C@H]1CNC(=O)c1cc(S(N)(=O)=O)ccc1OC
not listed: [7] | [18] | [19]
inactive: all other assays above

Cc1cccc(C)c1OCC(C)N (stereo not given)
active: [1] 12.6 µM | [4] 7.94 µM
not listed: [3] | [16] | [18] | [19]
inactive: all other assays above

CCCCC1C(=O)N(c2ccccc2)N(c2ccccc2)C1=O
active: [1] 14.1 µM | [2] 11.2 µM | [4] 11.2 µM
not listed: [3] | [5] | [7] | [15] | [16] | [18]
inactive: all other assays above

O=c1c(-c2ccc(O)cc2)coc2cc(O)ccc12
not listed: [7] | [17] | [18] | [19]
inactive: all other assays above

CCCCCN(C)CCC(O)(P(=O)(O)O)P(=O)(O)O
inactive: [8] | [9] | [10] | [11] | [12] | [13] | [17] | [14] | [18]

CCN(CC)CCOC(=O)c1ccc(N)cc1
not listed: [4] | [7] | [19]
inactive: all other assays above

CCn1cc(C(=O)O)c(=O)c2ccc(C)nc21
inactive: [8] | [9] | [10] | [11] | [12] | [13] | [17] | [14] | [18]

CCCNC(=O)NS(=O)(=O)c1ccc(Cl)cc1
not listed: [18]
inactive: all other assays above

C[N+](C)(C)CCCCCC[N+](C)(C)C
not listed: [19]
inactive: all other assays above

COC(=O)[C@@H]1[C@H]2C[C@H]3c4[nH]c5ccccc5c4CCN3C[C@@H]2CC[C@@H]1O
not listed: [1] | [2] | [4] | [5] | [10] | [15] | [17] | [19]
inactive: all other assays above

O=c1[nH]cnc2c1ncn2[C@H]1CC[C@@H](CO)O1
inactive: [19]

CN(C)CCC(c1ccccc1)c1ccccn1 (stereo not given)
active: [1] 5.62 µM | [4] 3.55 µM
not listed: [3] | [19]
inactive: all other assays above
